Experimental data as given in PubChem BioAssay (NCI).
Compounds without any hit were thinned out: in the full panel of roughly 83,000, 20% have a hit.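 Activity criterion: percent growth below 10, measured after cells in 96-well plates were exposed to a single compound concentration for 48 hours.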 Calls of active or inactive are those of the source.

Assays:
Assay in all cases: NCI-60 one-dose screen, 48 h (100 = growth as untreated, 0 = no growth, -100 = all killed)
HT29 colon = conditions: 10 µM unless noted
SNB-75 CNS = conditions: 10 µM
PC-3 prostate = conditions: 10 µM unless noted
SK-MEL-5 melanoma = conditions: 10 µM unless noted
UACC-62 melanoma = conditions: 10 µM unless noted
SK-MEL-28 melanoma = conditions: 10 µM unless noted
SK-MEL-2 melanoma = conditions: 10 µM unless noted
EKVX NSCLC = conditions: 10 µM unless noted
SN12C renal = conditions: 10 µM unless noted
UO-31 renal = conditions: 10 µM unless noted
TK-10 renal = conditions: 10 µM unless noted
CAKI-1 renal = conditions: 10 µM unless noted
A498 renal = conditions: 10 µM unless noted
MOLT-4 leukemia = conditions: 10 µM unless noted
SNB-19 CNS = conditions: 10 µM unless noted
CCRF-CEM leukemia = conditions: 10 µM unless noted
U251 CNS = conditions: 10 µM unless noted
LOX IMVI melanoma = conditions: 10 µM unless noted
ACHN renal = conditions: 10 µM unless noted
HCT-15 colon = conditions: 10 µM unless noted

Measured: growth

O=C(CSc1nc2ccccc2[nH]1)Nc1ccc(-c2nc3ccccc3s2)c(Cl)c1
active: SNB-75 CNS -28.5% | SK-MEL-28 melanoma 0.271% | UO-31 renal 8.16%
inactive: HT29 colon 14.7% | PC-3 prostate 26.3% | SK-MEL-5 melanoma 23.4% | UACC-62 melanoma 49.3% | SK-MEL-2 melanoma 51.2% | EKVX NSCLC 27.1% | SN12C renal 35.1% | TK-10 renal 30.1% | CAKI-1 renal 26.9% | A498 renal 71.8% | MOLT-4 leukemia 81.3%

CC(C)(C)N1CCC1C(N)=O (stereo not drawn)
inactive: HT29 colon 109% | SNB-75 CNS 89.3% | SNB-19 CNS 99.4% | PC-3 prostate 95.3% | SK-MEL-5 melanoma 107% | UACC-62 melanoma 91.5% | SK-MEL-28 melanoma 114% | SK-MEL-2 melanoma 159% | EKVX NSCLC 92.2% | SN12C renal 104% | UO-31 renal 131% | TK-10 renal 91.8% | CAKI-1 renal 83% | A498 renal 136% | CCRF-CEM leukemia 93% | MOLT-4 leukemia 120%

Clc1ccccc1-c1nc2ccccc2[nH]1
inactive: HT29 colon 103% | SNB-75 CNS 84.1% | SNB-19 CNS 90% | PC-3 prostate 94.4% | SK-MEL-5 melanoma 102% | UACC-62 melanoma 98.2% | SK-MEL-28 melanoma 113% | SK-MEL-2 melanoma 116% | EKVX NSCLC 90.3% | SN12C renal 116% | UO-31 renal 95.1% | TK-10 renal 121% | CAKI-1 renal 77.5% | A498 renal 110% | CCRF-CEM leukemia 91% | MOLT-4 leukemia 110%

O=C(/C=C/c1cc(-c2ccc3c(c2)OCO3)n[nH]1)c1ccc2c(c1)OCO2
inactive: HT29 colon 100% | SNB-75 CNS 101% | SNB-19 CNS 72% | U251 CNS 75.7% | PC-3 prostate 74.6% | SK-MEL-5 melanoma 98% | UACC-62 melanoma 97.4% | LOX IMVI melanoma 87.6% | SK-MEL-28 melanoma 109% | SK-MEL-2 melanoma 96.6% | SN12C renal 88.9% | UO-31 renal 74.5% | TK-10 renal 106% | CAKI-1 renal 95.1% | A498 renal 93.3% | CCRF-CEM leukemia 72.9% | MOLT-4 leukemia 83.4%

CC(O)CN1CCCCC1 (stereo not drawn)
inactive: HT29 colon 92.3% | SNB-19 CNS 100% | U251 CNS 99.6% | PC-3 prostate 102% | SK-MEL-5 melanoma 105% | UACC-62 melanoma 101% | LOX IMVI melanoma 101% | SK-MEL-28 melanoma 109% | SK-MEL-2 melanoma 113% | EKVX NSCLC 105% | SN12C renal 96.8% | UO-31 renal 86.3% | TK-10 renal 110% | ACHN renal 108% | CAKI-1 renal 95.7% | A498 renal 94.5%

Fc1ccccc1-c1nc(-c2nc3cc(Cl)c(Cl)cc3[nH]2)c2ccccn12
inactive: HT29 colon 70.8% | SNB-75 CNS 38.1% | SNB-19 CNS 93.1% | U251 CNS 95% | PC-3 prostate 62.2% | SK-MEL-5 melanoma 79.4% | UACC-62 melanoma 83.1% | LOX IMVI melanoma 79.9% | SK-MEL-2 melanoma 81.5% | SN12C renal 70.7% | UO-31 renal 62.6% | TK-10 renal 76.5% | A498 renal 104% | CCRF-CEM leukemia 81.9% | MOLT-4 leukemia 67.1%

CCOC(=O)c1ccc2c(c1)c1c(C)c3cccnc3c(C)c1n2C
inactive: HT29 colon 47.4% | SNB-75 CNS 68% | SNB-19 CNS 56.4% | U251 CNS 48.1% | PC-3 prostate 58.3% | SK-MEL-5 melanoma 69.9% | UACC-62 melanoma 49.2% | LOX IMVI melanoma 22.9% | SK-MEL-28 melanoma 85.3% | SK-MEL-2 melanoma 96% | SN12C renal 33.8% | UO-31 renal 32% | TK-10 renal 87.8% | ACHN renal 29.8% | CAKI-1 renal 30.9% | A498 renal 83.4% | CCRF-CEM leukemia 47.9% | MOLT-4 leukemia 21.4%

C=C1C(=O)O[C@H]2[C@H]1CC/C(COC(=O)NCc1ccccc1OC)=C\CC[C@@]1(C)O[C@@H]21
inactive: SNB-75 CNS 77.4% | U251 CNS 74.8% | PC-3 prostate 52.4% | SK-MEL-5 melanoma 92.8% | UACC-62 melanoma 23.4% | SK-MEL-28 melanoma 47.5% | SK-MEL-2 melanoma 60.6% | SN12C renal 23.4% | UO-31 renal 22% | TK-10 renal 20.6% | CAKI-1 renal 13.7% | A498 renal 67.1%
active: HT29 colon -3.76% | LOX IMVI melanoma 5.34% | ACHN renal 6.65% | CCRF-CEM leukemia 6.8%

CC1(C)C(=O)/C(=C\c2ccc(C(F)(F)F)cc2)C[C@]2(C)[C@H]3CC[C@@H]4[C@H]5[C@H](C(=O)/C=C/c6ccc(C(F)(F)F)cc6)CC[C@]5(CO)CC[C@@]4(C)[C@]3(C)CC[C@@H]12
inactive: HT29 colon 104% | SNB-75 CNS 83.7% | SNB-19 CNS 92.6% | U251 CNS 92.8% | PC-3 prostate 84% | SK-MEL-5 melanoma 94.1% | UACC-62 melanoma 84.3% | SK-MEL-28 melanoma 110% | SK-MEL-2 melanoma 105% | SN12C renal 91.8% | UO-31 renal 66.6% | TK-10 renal 126% | ACHN renal 91.9% | CAKI-1 renal 56.2% | A498 renal 93.7% | CCRF-CEM leukemia 90.5% | MOLT-4 leukemia 82.5%

O=C(Oc1ccccc1[N+](=O)[O-])C1CCCN1C(=O)OCc1ccccc1 (stereo not drawn)
inactive: HCT-15 colon 101% | SNB-75 CNS 99% | U251 CNS 96.8% | PC-3 prostate 97.3% | SK-MEL-5 melanoma 101% | UACC-62 melanoma 109% | LOX IMVI melanoma 84.2% | SK-MEL-28 melanoma 102% | EKVX NSCLC 96.7% | SN12C renal 98.7% | UO-31 renal 90.1% | TK-10 renal 112% | ACHN renal 105% | CAKI-1 renal 93.7% | A498 renal 95.5% | CCRF-CEM leukemia 99.1% | MOLT-4 leukemia 83.5%

CC1=NC2=CC=CC3=NC(C(Cl)(Cl)Cl)=NC(=N1)N23
inactive: HT29 colon 60% | SNB-75 CNS 56.2% | SNB-19 CNS 84.5% | U251 CNS 74.3% | PC-3 prostate 86.3% | SK-MEL-5 melanoma 88.4% | UACC-62 melanoma 69.5% | LOX IMVI melanoma 80.6% | SK-MEL-28 melanoma 86.1% | SK-MEL-2 melanoma 86.6% | EKVX NSCLC 76.1% | SN12C renal 86.7% | UO-31 renal 63% | TK-10 renal 112% | ACHN renal 61% | CAKI-1 renal 61.3% | A498 renal 81.9%
active: MOLT-4 leukemia 4.18%

O=S1(=O)CCC(N(/N=C/c2ccco2)c2ccccc2)C1 (stereo not drawn)
inactive: HT29 colon 96.3% | SNB-75 CNS 132% | SNB-19 CNS 104% | U251 CNS 99% | PC-3 prostate 93.1% | SK-MEL-5 melanoma 103% | UACC-62 melanoma 100% | LOX IMVI melanoma 94.1% | SK-MEL-28 melanoma 115% | SN12C renal 109% | UO-31 renal 86% | TK-10 renal 101% | ACHN renal 106% | CAKI-1 renal 107% | A498 renal 113% | MOLT-4 leukemia 97.1%

COc1ccc(-c2nc3sccn3c2/C=C/C(=O)c2cc(F)cc(F)c2)cc1
inactive: HT29 colon 65.2% | SNB-75 CNS 42.3% | SNB-19 CNS 67.8% | U251 CNS 45.4% | PC-3 prostate 62.3% | SK-MEL-5 melanoma 80.9% | UACC-62 melanoma 54.4% | LOX IMVI melanoma 50.1% | SK-MEL-28 melanoma 93% | SK-MEL-2 melanoma 74.7% | EKVX NSCLC 88% | SN12C renal 92.1% | UO-31 renal 60.5% | TK-10 renal 164% | ACHN renal 65.4% | CAKI-1 renal 57.1% | A498 renal 57.6% | CCRF-CEM leukemia 19.4%
active: MOLT-4 leukemia 5.45%

C=C[C@@H]1C[C@@H]2Cc3cc(F)ccc3N1O2
active: CCRF-CEM leukemia -57.7%
inactive: HCT-15 colon 104% | SNB-75 CNS 99.7% | U251 CNS 99.3% | PC-3 prostate 102% | SK-MEL-5 melanoma 108% | UACC-62 melanoma 100% | LOX IMVI melanoma 104% | SK-MEL-2 melanoma 117% | EKVX NSCLC 110% | SN12C renal 102% | UO-31 renal 129% | TK-10 renal 107% | ACHN renal 106% | A498 renal 97.8%

O=C1Nc2ccc(Cl)cc2C12Nc1cc(Cl)ccc1S2 (stereo not drawn)
inactive: HCT-15 colon 87% | SNB-19 CNS 94.8% | U251 CNS 85.8% | PC-3 prostate 51.8% | SK-MEL-5 melanoma 70.9% | UACC-62 melanoma 71.5% | LOX IMVI melanoma 77.9% | SK-MEL-28 melanoma 110% | SK-MEL-2 melanoma 105% | EKVX NSCLC 73.3% | SN12C renal 90.1% | UO-31 renal 57.4% | TK-10 renal 111% | ACHN renal 104% | CAKI-1 renal 112% | A498 renal 118% | CCRF-CEM leukemia 97.3% | MOLT-4 leukemia 38.3%

N#Cc1ccc(N2Cc3ccccc3OC3=C2C(=O)c2c(O)ccc(O)c2C3=O)cc1
active: HT29 colon -62.4% | PC-3 prostate -25.6% | UACC-62 melanoma -26.3% | LOX IMVI melanoma -49.7% | SK-MEL-28 melanoma -32.2% | SK-MEL-2 melanoma -24% | SN12C renal -32.9% | UO-31 renal -80.5% | TK-10 renal -84.4% | ACHN renal -59.9% | CAKI-1 renal 2.96% | CCRF-CEM leukemia -8.98%
inactive: SNB-75 CNS 76% | SNB-19 CNS 27.6% | U251 CNS 10.2% | SK-MEL-5 melanoma 59.9% | A498 renal 93.4%

CCN(CC)c1ccc(C(=N)c2ccc(N(CC)CC)cc2)cc1
inactive: EKVX NSCLC 12.4% | TK-10 renal 10% | CCRF-CEM leukemia 12.1%
active: HT29 colon -10.5% | SNB-75 CNS -34.3% | SNB-19 CNS 4.23% | PC-3 prostate 3.06% | SK-MEL-5 melanoma -100% | UACC-62 melanoma -64.6% | SK-MEL-28 melanoma -39.9% | SK-MEL-2 melanoma -66.6% | SN12C renal 0.751% | UO-31 renal -33.6% | CAKI-1 renal -9.36% | A498 renal -44.3% | MOLT-4 leukemia -23.5%

COc1ccc(-c2c(N)n[nH]c2-c2cc(OC)c3c(c2)OCCO3)cc1
inactive: HT29 colon 29.7% | SNB-75 CNS 57.4% | SNB-19 CNS 84.9% | U251 CNS 77.6% | PC-3 prostate 66.9% | SK-MEL-5 melanoma 69.8% | UACC-62 melanoma 71% | LOX IMVI melanoma 69.8% | SK-MEL-28 melanoma 80.7% | SK-MEL-2 melanoma 64.8% | SN12C renal 88.7% | UO-31 renal 92% | TK-10 renal 71.3% | CAKI-1 renal 70.3% | A498 renal 71.4% | CCRF-CEM leukemia 73.7% | MOLT-4 leukemia 61.3%
